According to PubChem BioAssay AID720517 (National Center for Advancing Translational Sciences (NCATS), 2013):
Records with an inconclusive call do not appear. Unmarked numbers belong to inactive results. The call rests on the fitted dose curve; in most records, active means well fitted activation curve with a large enough effect; inconclusive means small, poorly fitted or top-dose-only effect; inactive means flat fitted curve, though single readings scatter.

assay: qHTS for Inhibitors of Cell Surface uPA Generation: FP59 Counterscreen for Cherry-picked Compounds; settings: FP59 anthrax toxin cytotoxicity counterscreen, cells; series mostly up to 115 µM; activity (protection from FP59): at the top concentration; further: 0% is about no effect

| SMILES | activity (protection from FP59) |
| --- | --- |
| CC(/C=C1\SC(=S)N(CCCC(=O)Nc2ccc(C(=O)O)cc2)C1=O)=C\c1ccccc1 | -0.862% |
| O=C(COC(=O)c1cc([N+](=O)[O-])ccc1NCCO)NCc1cccs1 | -1.43% |
| O=C1N[C@@H](Cc2c[nH]c3ccccc23)C(=O)N[C@H]1Cc1ccccc1 | -1.34% |
| COC(=O)COc1cc2ccccc2cc1C(=O)Nc1ccccc1 | -1.27% |
| COc1cc(N/C(N)=N/c2nc(C)cc(C)n2)cc(OC)c1 | -1.6% |
| O=C(CSc1nnnn1-c1cccc(F)c1)Nc1nc2ccccc2s1 | -1.19% |
| COc1cccc(-n2c(SCC(=O)Nc3cc(C)on3)nc3c([nH]c4ccccc43)c2=O)c1 | -1.21% |
| COc1cc2oc(=O)ccc2cc1[C@H](O)[C@@H](O)C(C)(C)O | -1.29% |
| CCC(=O)Nc1nc(-c2cc([N+](=O)[O-])cs2)cs1 | -1.47% |
| CCCCNC(=O)C1CCN(S(=O)(=O)c2c(C)noc2/C=C\c2ccc(OC)cc2)CC1 | -1.02% |
| COc1ccc(CCNC(=O)COC(=O)CNS(=O)(=O)c2ccc(SC)c([N+](=O)[O-])c2)cc1 | -1.44% |
| COc1ccc(OC)c(NC(=O)C2CCCN2C(=O)C2CCC(C)CC2)c1 (configuration not stated) | -1.26% |
| CCOC(=O)c1c(NC(=S)NC)sc2c1CCCC2 | 0.404% |
| O=C(O)CCc1nn2c3ccccc3n(CC(=O)O)c2nc1=O | -1.31% |
| CC(=O)NC(=S)Nc1ccc([N+](=O)[O-])cc1C | -1.26% |
| COc1ccc(C(=O)N2CCN(c3ccc(C(C)=O)cc3)CC2)cc1S(=O)(=O)N1CCCC1 | -1.46% |
| Cc1ccc(-n2nc3c(c2NC(=O)c2ccc4c(c2)OCO4)CS(=O)C3)c(C)c1 (configuration not stated) | -1.07% |
